Source: PubChem BioAssay (Tox21)
Calls of active or inactive are those of the source. A call without a number means that no potency is given here. Unless noted, calls follow the shape of the dose curve; as a rule, active = well fitted curve in the direction sought with a large enough effect in the repeat runs; inconclusive = weak or mixed curves; inactive = no such curve, though single readings can be large; an effect the other way counts as inactive or inconclusive.

How the values were obtained:
[1] = qHTS assay to identify small molecule antagonists of the thyroid receptor (TR) signaling pathway - cell viability counter screen (AID 743064); also: nearly all actives have a fitted effect of over 50% in size; also: potency is read from the fitted curve at half-maximal effect
Method in brief: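 In-well cytotoxicity read by CellTiter-Fluor (30 min, 37 C) following 23.5 h exposure of GH3 cells bearing a TRE-luciferase sensor. Compounds were added alongside 1 nM (final) T3 to drive TR transactivation.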

[2] = qHTS assay to identify small molecule antagonists of the thyroid receptor (TR) signaling pathway (AID 743065); also: nearly all actives have a fitted effect of over 55% in size; also: potency is read from the fitted curve at half-maximal effect
Method in brief: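 Antagonism measured as loss of luciferase signal in GH3 cells stably carrying a TRE-luciferase reporter, co-treated with compound and T3 (1 nM final) for 23.5 h at 37 C. Viability was read in the same well by CellTiter-Fluor.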

[3] = test system: thyroid hormone receptor (rat, GH3 cells); assay: qHTS assay to identify small molecule agonists of the thyroid receptor (TR) signaling pathway (AID 743066; calls by dose curve; also: potency is read from the fitted curve at half-maximal effect)
[4] = qHTS assay to identify small molecule antagonists of the estrogen receptor alpha (ER-alpha) signaling pathway - cell viability counter screen (AID 743074; calls by dose curve;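 also: HEK293 cells carrying ER-alpha-UAS-bla reporter stimulated with 17beta-estradiol; nearly all actives have a fitted effect of over 45% in size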)
[5] = qHTS assay to identify small molecule antagonists of the estrogen receptor alpha (ER-alpha) signaling pathway using the BG1 cell line - cell viability counter screen (AID 743081);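 also: compound given together with 17beta-estradiol as the ER stimulus; nearly all actives have a fitted effect of over 45% in size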; also: potency is read from the fitted curve at half-maximal effect
[6] = molecular target: Estrogen receptor (Homo sapiens) (UniProt P03372); assay: qHTS assay to identify small molecule agonists of the estrogen receptor alpha (ER-alpha) signaling pathway (AID 743075; calls by dose curve;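 also: HEK293 GripTite cells with ER-alpha and UAS-driven beta-lactamase reporter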; also: potency is read from the fitted curve at half-maximal effect)
[7] = molecular target: Estrogen receptor (Homo sapiens) (UniProt P03372); assay: qHTS assay to identify small molecule agonists of the estrogen receptor alpha (ER-alpha) signaling pathway using the BG1 cell line (AID 743079); settings: BG1Luc4E2 cells, ERE-luciferase agonist, 22 h; activation: at 70.3 µM (top of the series); also: nearly all actives have a fitted effect of over 20% in size; also: potency is read from the fitted curve at half-maximal effect
Aromatase (Homo sapiens) = Aromatase (Homo sapiens) (UniProt P11511); assay: qHTS assay to identify aromatase inhibitors (AID 743083); also: nearly all actives have a fitted effect of over 55% in size; also: potency is read from the fitted curve at half-maximal effect
[8] = qHTS assay to identify small molecule antagonists of the estrogen receptor alpha (ER-alpha) signaling pathway using the BG1 cell line (AID 743080; calls by dose curve;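 also: BG1 cells stimulated with 17beta-estradiol alongside compound; nearly all actives have a fitted effect of over 25% in size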; also: potency is read from the fitted curve at half-maximal effect)
Method in brief: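 Seeding, 24 h rest, compound transfer from DMSO, 17beta-estradiol addition, 21.5 h incubation, CellTiter-Fluor (30 min, 37 C), then ONE-Glo (30 min, room temperature): this sequence was run on BG1-Luc-4E2 reporter cells.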

[9] = molecular target: Estrogen receptor (Homo sapiens) (UniProt P03372); assay: qHTS assay to identify small molecule antagonists of the estrogen receptor alpha (ER-alpha) signaling pathway (AID 743069; active = well fitted curve in the direction sought with a large enough effect in the signal ratio in the repeat runs, not every such curve was filed as active; inconclusive = weak or mixed curves, or effect the other way; inactive = no such curve, though single readings can be large or run the other way; the % refers to the signal ratio)
Method in brief: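 ER-alpha-UAS-bla GripTite HEK293 line; 2% charcoal-stripped FBS overnight; plated, 4 hr 37C/5% CO2; cpd in DMSO + 17beta-estradiol, 18 hr 37C; LiveBLAzer B/G FRET substrate 2 hr RT; fluorescence intensity.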

Chain of Estrogen receptor (Homo sapiens) (P03372 whole entry, looked up): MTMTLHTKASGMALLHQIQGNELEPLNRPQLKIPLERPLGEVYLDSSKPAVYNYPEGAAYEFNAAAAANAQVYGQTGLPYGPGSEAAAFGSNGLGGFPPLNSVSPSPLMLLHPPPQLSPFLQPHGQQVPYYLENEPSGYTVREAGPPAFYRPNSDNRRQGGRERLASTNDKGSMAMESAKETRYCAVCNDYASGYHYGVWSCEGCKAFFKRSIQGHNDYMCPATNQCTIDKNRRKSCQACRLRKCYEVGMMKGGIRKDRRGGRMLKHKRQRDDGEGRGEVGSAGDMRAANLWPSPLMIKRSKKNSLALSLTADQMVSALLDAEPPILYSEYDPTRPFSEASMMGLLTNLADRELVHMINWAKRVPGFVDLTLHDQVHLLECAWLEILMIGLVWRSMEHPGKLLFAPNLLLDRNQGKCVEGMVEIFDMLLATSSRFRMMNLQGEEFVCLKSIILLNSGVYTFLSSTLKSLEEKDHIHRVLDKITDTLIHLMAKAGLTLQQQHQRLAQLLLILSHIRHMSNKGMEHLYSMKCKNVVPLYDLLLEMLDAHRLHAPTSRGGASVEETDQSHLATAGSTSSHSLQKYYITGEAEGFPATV
Chain of Aromatase (Homo sapiens) (P11511 whole entry, looked up): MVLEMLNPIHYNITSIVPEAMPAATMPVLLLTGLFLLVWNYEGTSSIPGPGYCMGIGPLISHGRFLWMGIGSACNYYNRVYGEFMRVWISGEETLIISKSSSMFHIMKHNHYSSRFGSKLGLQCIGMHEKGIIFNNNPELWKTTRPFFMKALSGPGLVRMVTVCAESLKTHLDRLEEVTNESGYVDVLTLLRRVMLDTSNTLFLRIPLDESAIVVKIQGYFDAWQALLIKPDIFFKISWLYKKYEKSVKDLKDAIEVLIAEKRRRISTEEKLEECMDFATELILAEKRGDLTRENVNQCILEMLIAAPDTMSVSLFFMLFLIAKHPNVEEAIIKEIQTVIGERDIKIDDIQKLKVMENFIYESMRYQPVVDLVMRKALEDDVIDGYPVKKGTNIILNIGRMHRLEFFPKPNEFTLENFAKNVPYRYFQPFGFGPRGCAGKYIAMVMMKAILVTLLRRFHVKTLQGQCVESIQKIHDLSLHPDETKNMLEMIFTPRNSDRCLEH

SMILES	Potency [1]	Potency [2]	Potency [3]	Potency [4]	Potency [5]	Potency [6]	Potency [7]	Potency (Aromatase (Homo sapiens))	Potency [8]	Potency [9]	activation [7]
Cc1c(N)nc(C(CC(N)=O)NCC(N)C(N)=O)nc1C(=O)NC(C(=O)NC(C)C(O)C(C)C(=O)NC(C(=O)NCCc1nc(-c2nc(C(=O)NCCCN[C@@H](C)c3ccccc3)cs2)cs1)C(C)O)C(O[C@@H]1O[C@@H](CO)[C@@H](O)[C@H](O)[C@@H]1O[C@H]1O[C@H](CO)[C@@H](O)[C@H](OC(N)=O)[C@@H]1O)c1cnc[nH]1 (stereo not given in full)	1.68 µM (active)	3.76 µM (active)	inactive	inactive	inactive	–	–	–	–	–	–
C[C@@H]1C[C@H]2[C@@H]3CCC4=CC(=O)C=C[C@]4(C)[C@@]3(F)[C@@H](O)C[C@]2(C)[C@@]1(O)C(=O)COC(=O)c1cccc(S(=O)(=O)O)c1	inactive	inactive	inactive	inactive	inactive	inactive	15 µM (active)	inactive	–	–	–
Cc1ccc(/C(=C\CN2CCCC2)c2cccc(/C=C/C(=O)O)n2)cc1	inactive	inactive	inactive	inactive	inactive	–	–	–	–	–	–
CC(C)(C)CC(=O)OCC(=O)[C@@]12OC(C)(C)O[C@@H]1C[C@H]1[C@@H]3CCC4=CC(=O)C=C[C@]4(C)[C@@]3(F)[C@@H](O)C[C@@]12C	inactive	inactive	inactive	inactive	–	–	inactive	inactive	–	–	–
CC[C@H](C)[C@@H]1NC(=O)[C@H](Cc2ccc(O)cc2)NC(=O)[C@@H](N)CSSC[C@@H](C(=O)N2CCC[C@H]2C(=O)N[C@@H](CC(C)C)C(=O)NCC(N)=O)NC(=O)[C@H](CC(N)=O)NC(=O)[C@H](CCC(N)=O)NC1=O	inactive	inactive	inactive	inactive	inactive	–	–	inactive	inactive	–	–
CC(=O)[C@@]1(O)CC[C@H]2[C@@H]3C=C(Cl)C4=CC(=O)CC[C@]4(C)[C@H]3CC[C@@]21C	inactive	29.8 µM (active)	inactive	inactive	–	inactive	29.8 µM (active)	inactive	–	–	–
CCCC(=O)O[C@]1(C(=O)COC(=O)CC)[C@@H](C)C[C@H]2[C@@H]3CCC4=CC(=O)C=C[C@]4(C)[C@@]3(F)[C@@H](O)C[C@@]21C	inactive	inactive	inactive	inactive	–	inactive	inactive	inactive	–	–	–
COc1cc(S(C)=O)ccc1-c1nc2ncccc2[nH]1 (stereo not given)	inactive	inactive	inactive	–	inactive	inactive	inactive	inactive	inactive	inactive	–
C=C(NC(=O)C(=C)NC(=O)c1csc(C2=N[C@@H]3c4csc(n4)[C@H]4NC(=O)c5csc(n5)[C@H]([C@](C)(O)[C@@H](C)O)NC(=O)[C@H]5CSC(=N5)C(=CC)NC(=O)C([C@@H](C)O)NC(=O)c5csc(n5)[C@]3(CC2)NC(=O)[C@H](C)NC(=O)C(=C)NC(=O)[C@H](C)NC(=O)C([C@@H](C)CC)NC2C=Cc3c([C@H](C)O)cc(nc3C2O)C(=O)O[C@@H]4C)n1)C(N)=O (stereo not given in full)	8.04 µM (active)	12.7 µM (active)	5.69 µM (active)	inactive	–	–	inactive	inactive	inactive	–	–
Cc1ccccc1CNc1ncnc2c1ncn2[C@@H]1O[C@H](CO)[C@@H](O)[C@H]1O	inactive	inactive	inactive	inactive	inactive	–	inactive	–	inactive	–	–
C[C@]12CC[C@@H]3c4ccc(O)cc4CC[C@H]3[C@@H]1CC[C@@H]2OP(=O)(O)O	inactive	inactive	inactive	inactive	inactive	0.0013 µM [inconclusive] (active)	0.0021 µM (active)	inactive	inactive	–	–
Cc1c(O)cc2c(c1C)O[C@](C)(CCC[C@H](C)CCC[C@H](C)CCCC(C)C)CC2	inactive	inactive	inactive	inactive	inactive	inactive	inactive	inactive	inactive	–	–
CC(=O)OCC(=O)[C@@]1(O)[C@H](C)C[C@H]2[C@@H]3C[C@H](F)C4=CC(=O)C=C[C@]4(C)[C@H]3[C@@H](O)C[C@@]21C	inactive	inactive	inactive	inactive	–	inactive	inactive	inactive	–	–	–
CC(=O)OC[C@H]1O[C@@H](O[C@H]2[C@H](O)[C@@H](OC(=O)c3ccccc3C(=O)O)[C@H](O)O[C@@H]2COC(C)=O)[C@H](O)[C@@H](OC(=O)c2ccccc2C(=O)O)[C@@H]1O	inactive	inactive	inactive	–	inactive	inactive	inactive	inactive	inactive	inactive	–
CCCCCCCN(CC)CCCC(O)c1ccc(NS(C)(=O)=O)cc1 (stereo not given)	23.7 µM (active)	21.1 µM (active)	inactive	inactive	–	–	–	–	–	–	–
CCCCCCCCCCCCCCCC(=O)OC[C@@H](COP(=O)([O-])OCC[N+](C)(C)C)OC(=O)CCCCCCCCCCCCCCC	inactive	inactive	inactive	–	inactive	inactive	29.8 µM (active)	inactive	inactive	inactive	–
Cc1cc(Nc2ccccc2C(=O)O)ccc1Cl	inactive	26.6 µM (active)	inactive	inactive	–	inactive	–	inactive	inactive	–	–
O=c1oc2cc(O)ccc2s1	inactive	inactive	inactive	inactive	inactive	inactive	inactive	inactive	inactive	–	–
CC(=O)[C@@]1(O)CC[C@H]2[C@@H]3C=C(Cl)C4=CC(=O)[C@@H]5C[C@@H]5[C@]4(C)[C@H]3CC[C@@]21C	inactive	inactive	inactive	inactive	inactive	inactive	inactive	inactive	inactive	–	–
CCc1ccc(S(=O)(=O)O)cc1	inactive	inactive	inactive	inactive	inactive	4.77 µM [inconclusive] (active)	0.298 µM (active)	inactive	inactive	–	–
C=C1c2c(Cl)ccc(O)c2C(O)=C2C(=O)[C@]3(O)C(O)=C(C(N)=O)C(=O)[C@@H](N(C)C)[C@@H]3[C@@H](O)[C@H]12	inactive	inactive	inactive	inactive	inactive	inactive	inactive	inactive	inactive	–	–

SMILES	Potency [1]	Potency [2]	Potency [3]	Potency [4]	Potency [5]	Potency [6]	Potency [7]	Potency (Aromatase (Homo sapiens))	Potency [8]	Potency [9]	activation [7]
CN(C)c1ccc(C(=C2C=CC(=[N+](C)C)C=C2)c2c(O)c(S(=O)(=O)[O-])cc3cc(S(=O)(=O)O)ccc23)cc1	29.8 µM (active)	11.9 µM (active)	inactive	–	23.7 µM (active)	inactive	–	26.6 µM (active)	–	inactive	–
CCC(=O)OCC(=O)[C@@]1(OC(=O)CC)[C@H](C)C[C@H]2[C@H]3[C@H]([C@@H](O)C[C@@]21C)[C@@]1(C)C=CC(=O)C=C1C[C@H]3Cl	inactive	inactive	inactive	inactive	inactive	inactive	–	inactive	–	–	–
CO[C@@H]1[C@@H](O[C@@H]2O[C@H](C)[C@@H](O[C@H]3C[C@@](C)(O)[C@@H](OC(=O)CC(C)C)[C@H](C)O3)[C@H](N(C)C)[C@H]2O)[C@@H](CC=O)C[C@@H](C)C(=O)/C=C/C2OC2C[C@@H](C)OC(=O)C[C@H]1OC(C)=O (stereo not given in full)	29.8 µM (active)	23.7 µM (active)	inactive	inactive	–	inactive	–	inactive	inactive	–	–
CCOC(=O)Nc1ccc2c(c1)N(C(=O)CN(C)C)c1ccccc1CC2	48.6 µM (active)	48.6 µM (active)	inactive	inactive	–	–	–	–	–	–	–
CCOc1ccc(N=C(C)Nc2ccc(OCC)cc2)cc1	inactive	inactive	inactive	–	–	inactive	inactive	inactive	inactive	inactive	–
CC(C)(C)C1(O)CCN2CC3c4ccccc4CCc4cccc(c43)C2C1 (stereo not given)	26.6 µM (active)	23.7 µM (active)	inactive	inactive	inactive	inactive	–	29.8 µM (active)	–	–	–
N[C@H](CC(=O)O)C(=O)O	inactive	inactive	inactive	inactive	inactive	inactive	inactive	inactive	inactive	–	–
C[C@]12CCC(=O)C=C1CC[C@@H]1[C@@H]2[C@@H](O)C[C@@]2(C)[C@H]1CC[C@]2(O)C(=O)COP(=O)(O)O	inactive	inactive	inactive	inactive	inactive	–	29.8 µM (active)	inactive	–	–	–
C[C@]12CC[C@@H]3c4ccc(OS(=O)(=O)O)cc4CC[C@H]3[C@@H]1CCC2=O	inactive	inactive	inactive	inactive	inactive	–	–	–	–	–	–
Cc1cc(-c2ccc(N=Nc3c(S(=O)(=O)O)cc4cc(S(=O)(=O)O)cc(N)c4c3O)c(C)c2)ccc1N=Nc1c(S(=O)(=O)O)cc2cc(S(=O)(=O)O)cc(N)c2c1O	23.7 µM (active)	11.9 µM (active)	inactive	–	21.1 µM (active)	inactive	–	11.9 µM (active)	–	inactive	–
CCCCC[C@H](O)/C=C/[C@@H]1[C@H]2C/C(=C/CCCC(=O)O)O[C@H]2C[C@H]1O	inactive	inactive	inactive	inactive	–	–	inactive	inactive	–	–	–
CN[C@H]1CCc2cc(OC)c(OC)c(OC)c2-c2ccc(OC)c(=O)cc21	0.119 µM (active)	0.0841 µM (active)	inactive	–	inactive	–	inactive	inactive	0.0841 µM (active)	inactive	–
C[C@]12CC[C@@H]3c4ccc(OC(=O)c5ccccc5)cc4CC[C@H]3[C@@H]1CC[C@@H]2O	inactive	inactive	inactive	inactive	inactive	0.0007 µM [inconclusive] (active)	–	inactive	–	–	82.8% (active)
CC(=O)N[C@@H](CC(=O)N[C@@H](CCC(=O)O)C(=O)O)C(=O)O	inactive	inactive	inactive	inactive	inactive	inactive	inactive	inactive	inactive	–	–
CNC[C@@H]1CC[C@@H](N)[C@@H](O[C@H]2[C@H](O)[C@@H](O[C@H]3OC[C@](C)(O)[C@H](NC)[C@H]3O)[C@H](N)C[C@@H]2N)O1	inactive	inactive	inactive	–	–	inactive	inactive	inactive	inactive	inactive	–
C=C1CC2C3CCC4=CC(=O)C=C[C@]4(C)[C@@]3(F)[C@@H](O)C[C@]2(C)[C@@]1(O)C(=O)COC(C)=O (stereo not given in full)	inactive	inactive	inactive	inactive	–	inactive	–	inactive	–	–	–
CS(=O)(=O)c1ccc(C2=C(c3ccccc3)C(=O)OC2)cc1	inactive	inactive	inactive	inactive	inactive	–	–	inactive	–	–	–
CC(=O)Nc1ccc(NC(=S)NC(=O)c2ccc(C(C)(C)C)cc2)cc1	8.41 µM (active)	2.66 µM (active)	inactive	inactive	inactive	–	–	inactive	–	–	–
CCCCCCCCCCCCCCCCCC(=O)OC[C@@H](O)[C@H]1OC[C@H](O)[C@H]1O	inactive	inactive	inactive	inactive	inactive	–	–	inactive	–	–	–
COc1c(O[C@@H]2O[C@H](CO)[C@@H](O)[C@H](O)[C@H]2O)cc2c(c1OC)-c1ccc(SC)c(=O)cc1[C@@H](NC(C)=O)CC2	inactive	inactive	inactive	inactive	inactive	–	–	inactive	–	–	–
